Measured values reported in PubChem BioAssay AID720596 (The Scripps Research Institute Molecular Screening Center, 2013).
About 1,600 (0.43%) of roughly 370,000 compounds were called active. Many of the other results were omitted from the sample, so actives are more common in it than they were. A number with no mark means an inactive call. No stated cut-off is given here; in the data, active means inhibition above about 24%; inactive means the rest.

These compounds were tested against Major prion protein (Homo sapiens) (UniProt P04156) (assay: reduces human prion protein on the cell surface, primary screen, cell-based, TR-FRET (AID 720596; further: 0% = median of the test wells and 100% = reference compound wells)). Details: cell surface PrPC, TR-FRET read-out; at 13.8 µM; active compounds read high.
In the case of `CCOc1ccc(NC(=O)C2CC(=O)N=C(N)S2)cc1` (stereo unspecified), the inhibition was 3.27%.
With `COc1cccc(Cn2cc(COC(=O)Nc3ccc(F)cc3)nn2)c1` the inhibition was 6.34%.
In the case of `Cc1ccc(C(=O)Nc2ccccc2-c2ccccc2)cc1S(=O)(=O)Nc1ccccc1`, the inhibition was 25.5% (active).
In the case of `COc1ccc(C(=O)Nc2nc(-c3ccc(S(=O)(=O)N4CCOCC4)cc3)cs2)cc1`, the inhibition was 27.2% (active).
`CCCN(CCC)S(=O)(=O)c1ccc(C(=O)N2CC3CCC(CC3)C2)cc1` showed an inhibition of 0.5%.
For `O=C(Oc1ccccc1)Oc1ccc2c(c1)oc(=O)c1ccccc12`, the inhibition was 31.3% (active).
For `Cc1ccc(C)c(S(=O)(=O)N2CCCOC2CNC(=O)C(=O)NC2CCCCC2)c1` (stereo unspecified), the inhibition was -1.91%.
In the case of `Cn1cnc(S(=O)(=O)N2C[C@@H](O)COC[C@@H]3O[C@H](CC(=O)NC4CCC4)CC[C@H]32)c1`, the inhibition was 9.27%.
`FC(F)(F)c1cccc(NC(=S)OC2CCC23CCC(c2ccccc2)CC3)c1` (stereo unspecified) was tested, and the inhibition was 24.4% (active).
With `CSc1ncccc1C(=O)NCc1ccccc1Cl` the inhibition was -4.63%.
With `COc1ncnc2c1ncn2CCCNCCN1CCOCC1` the inhibition was -1.3%.
For `COC(=O)CSc1nc(C2CC2)nc2ccccc12`, the inhibition was 34% (active).
With `CCCN(C(=O)CSc1nnc(N)s1)c1c(N)n(Cc2ccccc2)c(=O)[nH]c1=O` the inhibition was -0.1%.
Work on `COc1cc2c(cc1OC)C(=O)NCC(C)(C)O2` yielded an inhibition of 6.88%.
In the case of `COc1ccc(-c2cc(C(F)(F)F)nc(SCCC(=O)NCc3ccco3)n2)cc1`, the inhibition was -0.14%.
Work on `Cc1ccc(C)c2[nH]c(=O)c(CCNC(=O)c3cccs3)cc12` yielded an inhibition of 1.05%.
`Cc1ccc(NC(=O)C(=O)NCC2CCN(C(=O)c3cccc([N+](=O)[O-])c3)CC2)cc1` was tested, and the inhibition was -5.67%.
For `CC1(C)CC(=O)C(C=NCc2cccnc2)=C(O)C1`, the inhibition was 6.76%.
In the case of `O=C(CNC(=O)c1ccccc1)OC(C(=O)Nc1cc([N+](=O)[O-])ccc1F)c1ccccc1` (stereo unspecified), the inhibition was 9.58%.
`CCN(CC)N=Nc1cccc(NC(C)=O)c1` showed an inhibition of -7.3%.
`CC(=O)N1CCCc2cc(S(=O)(=O)N3CCCC(C(=O)NCc4ccc(Cl)cc4)C3)ccc21` (stereo unspecified) was tested, and the inhibition was 29.3% (active).
Compound `CCCCCCCC(=O)NC(Nc1ccccc1OC)C(Cl)(Cl)Cl` (stereo unspecified) has an inhibition of 1.28%.
`CC(C)Cn1c(N2CCN(C(=O)/C=C/c3ccccc3)CC2)nc2ccccc21` was tested, and the inhibition was -10.9%.
With `O=c1[nH]cccc1-c1nc2ccccc2n1Cc1ccc(Cl)cc1` the inhibition was 48.8% (active).
For `CCOC(=O)N1CCN(C(=O)c2ccccc2N(Cc2ccccc2)S(=O)(=O)c2ccc(OC)cc2)CC1`, the inhibition was 9.59%.
With `CN(C)C(=O)c1nc2ccc(Cl)cn2c1CNCc1cccc(OC(F)(F)F)c1` the inhibition was -9.54%.
Work on `COc1cc(OC)c(C(=O)OC(C)C(=O)Nc2cc(C(F)(F)F)ccc2Cl)cc1OC` (stereo unspecified) yielded an inhibition of -3.19%.
Compound `Cc1ccc(S(=O)(=O)N2CCOCC2)cc1NC(=O)c1ccncc1` has an inhibition of 7.08%.
`CC(C)CC(N=C1NC(C)(C)Cc2ccccc21)C(=O)O` (stereo unspecified) showed an inhibition of -0.6%.
With `Cc1ccsc1C(=O)OCC(=O)Nc1cccc(F)c1` the inhibition was 25.2% (active).
For `CCN(CC(=O)NCc1ccc(F)cc1)S(=O)(=O)c1ccc(Cl)s1`, the inhibition was -0.88%.
With `COc1ccc(C(=O)N2CCCCC2c2cc(C(=O)Nc3ccccc3)no2)cc1` (stereo unspecified) the inhibition was 6.89%.
Compound `Cc1ccc(NS(=O)(=O)c2cccs2)cc1S(=O)(=O)N1CCCCCC1` has an inhibition of 2.21%.
Compound `COc1ccc(CN2CCC(c3nc4ccc(Cl)cc4[nH]3)CC2)cc1` has an inhibition of -13.1%.
`O=C(COc1ccc2ccc(=O)oc2c1)NCC(O)c1ccccc1` (stereo unspecified) was tested, and the inhibition was -8.2%.
For `COc1ccccc1NC(=O)COC(=O)CNC(=O)C1CCCCC1`, the inhibition was -3.12%.
For `CCCCCCCCCCCCn1ccc(=N)cc1`, the inhibition was 34.3% (active).
`COc1cc(C)c(Cl)cc1S(=O)(=O)n1ccnc1` showed an inhibition of -3.46%.
`Cc1nn(-c2ccccc2)c(=O)c2noc(C)c12` was tested, and the inhibition was 1.14%.
In the case of `COc1cc(C)c(C(C)C)cc1S(=O)(=O)n1ccnc1`, the inhibition was -1.35%.
In the case of `Cc1ccc(S(=O)(=O)NCC2CCC(C(=O)N3CCOCC3)CC2)cc1` (stereo unspecified), the inhibition was 9.49%.
Work on `CCN(Cc1ccncc1)C(=S)Nc1ccccc1C` yielded an inhibition of 0.38%.
In the case of `CN(O)C(=S)c1ccccc1`, the inhibition was 36.8% (active).
For `Fc1ccc2[nH]c3c(N4CCSCC4)ncnc3c2c1`, the inhibition was 40.8% (active).
With `CC(C)N(C(=O)CSc1nc(COc2ccccc2)nc2ccccc12)C(C)C` the inhibition was 12.9%.
For `COc1ccc(C(=O)Cn2nnc(-c3ccc(N4CCOCC4)cc3)n2)cc1OC`, the inhibition was 2.45%.
For `CC1CC(=O)Nc2ccccc2N1C(=O)COc1ccc2cc(Br)ccc2c1` (stereo unspecified), the inhibition was -0.09%.
`CCn1c(SCC(=O)Nc2nc(C)cs2)nnc1C(C)NC(=O)c1ccccc1` (stereo unspecified) gave an inhibition of -3.46%.
In the case of `O=C(COC(=O)c1cccc(Cl)c1Cl)NC1CCCCCC1`, the inhibition was 4.24%.
`CCOC(=O)c1c(-c2ccccc2)oc2ccc(OC(=O)N(C)C)cc12` showed an inhibition of -3.58%.
`N#Cc1ccc(-c2nc3c(Cl)cc(C(F)(F)F)cn3c2Cc2ccccc2C(F)(F)F)cc1` gave an inhibition of 6.77%.
For `Cc1cc2oc3ccc(NCCC4CCCN4C)cc3c(=O)c2cc1C` (stereo unspecified), the inhibition was -13.5%.
With `O=C(O)CCc1nc2cc(Cl)ccc2n(Cc2ccccc2)c1=O` the inhibition was -3.72%.
`CC/C(=N\O)C(C)(C)/[N+]([O-])=C/c1ccc(Br)cc1` showed an inhibition of 10.7%.
For `COc1ccc(Cn2cc(COC(=O)N(C)Cc3ccccc3)nn2)cc1`, the inhibition was 6.15%.
`NC(=O)C1CCN(C(=O)c2ccc3c(=O)n(Cc4cccc(Br)c4)c(=S)[nH]c3c2)CC1` was tested, and the inhibition was 9.5%.
With `O=C(COC(=O)c1ccccc1SCC(=O)NC1CCCCC1)NC1CCCCC1` the inhibition was 52.2% (active).
`CCOc1ccc(C2/C(=C(/O)c3ccc4c(c3)CC(C)O4)C(=O)C(=O)N2CCCn2ccnc2)cc1` (stereo unspecified) was tested, and the inhibition was 1.98%.
Compound `C=CCn1c(O)c(/C=N/N2CCOCC2)c(=O)[nH]c1=S` has an inhibition of -4.21%.
Compound `COC(=O)c1ccc(CSc2ccc(S(=O)(=O)N3CCCCC3)cn2)cc1` has an inhibition of 0.66%.
With `CCCCc1nc2cc(C(=O)NCCc3cnn(C)c3)ccc2o1` the inhibition was -7.17%.
In the case of `COc1ccc(S(=O)(=O)N2CCCC(C(=O)N3CCN(C)CC3)C2)cc1C` (stereo unspecified), the inhibition was 2.94%.
Work on `O=C(Nc1nc2ccc(Cl)cc2s1)c1cc(-c2ccc(Cl)cc2)nc2ccccc12` yielded an inhibition of 6.81%.
`C[C@H]1CN([C@@H](C)CO)C(=O)c2cc(C3=CCCCC3)cnc2O[C@@H]1CN(C)C(=O)Cc1ccccc1` gave an inhibition of -9.73%.
For `O/N=C(\C[n+]1ccccc1)c1ccc(Br)cc1`, the inhibition was 6.16%.
Work on `Cc1ccc(SCC(=O)NNC(=O)c2ccc(S(C)(=O)=O)cc2)cc1` yielded an inhibition of -1.94%.
Work on `COCn1c(C(O)c2ccccc2)cc2ccccc21` (stereo unspecified) yielded an inhibition of 6.96%.
In the case of `Cc1ccc(CSc2ccc(S(=O)(=O)N3CCCCC3)cn2)cc1`, the inhibition was 33.8% (active).
With `CN(C(=O)COC(=O)CCCc1c[nH]c2ccccc12)c1c(N)n(Cc2ccccc2)c(=O)[nH]c1=O` the inhibition was 7.89%.
`CCN(CC(=O)NCc1cccs1)C(=O)/C=C/c1ccc(C)cc1` showed an inhibition of -4.17%.
With `COc1cc(-n2c(=S)[nH]c3ccc(C)cc3c2=O)c(Cl)cc1Cl` the inhibition was 41% (active).
`Cc1cccc(C(=O)Nc2c(-c3ccc(F)cc3)nc3ncccn23)c1` showed an inhibition of 0.67%.
Compound `O=C(COC(=O)c1cnccn1)Nc1ccc(Cl)cc1C(F)(F)F` has an inhibition of 5.86%.
`CC(c1cccnc1)N(CCN(C)C)C(=O)Nc1ccc(Cl)c(Cl)c1` (stereo unspecified) gave an inhibition of 2.3%.
`CCc1cc(-c2n[nH]c(=S)n2CC(C)C)cs1` showed an inhibition of -0.39%.
`O=C(Cc1ccccc1)Nc1cccc(NC(=O)c2ccccc2)c1` was tested, and the inhibition was 30.2% (active).
`O=C(CSc1nc2c(c(=O)[nH]1)CCCC2)N1CCCCC1` was tested, and the inhibition was 3.4%.
`O=C(O)c1ccc(F)c(S(=O)(=O)Nc2ccccc2)c1` showed an inhibition of -4.14%.
Work on `O=C(N/N=C/c1c(O)n(C2CC2)c(=S)[nH]c1=O)c1ccccc1` yielded an inhibition of -3.29%.
`CCOC(=O)c1c(C)oc2cc(Br)c(OCC(N)=O)cc12` gave an inhibition of -4.57%.
With `Cc1ccc(Cl)cc1N1CCN(C(=O)c2cccc3c(=O)c(C)c(-c4ccccc4)oc23)CC1` the inhibition was 3.53%.
For `CC(=O)N1CCCc2cc(S(=O)(=O)N3CCCC(C(=O)N4CCN(c5cccc(Cl)c5)CC4)C3)ccc21` (stereo unspecified), the inhibition was 40.4% (active).
In the case of `OCCCNc1nccc(-c2cc(Nc3cccc(Cl)c3)ncn2)n1`, the inhibition was 29.2% (active).
`Nc1nc(NC(=O)/C=C/c2ccc(F)cc2)nn1-c1ccccc1` gave an inhibition of -4.74%.
With `O=C(Nc1ccc(C2CC2(Cl)Cl)cc1)c1cccc([N+](=O)[O-])c1` (stereo unspecified) the inhibition was 25.6% (active).
`CCN(c1ccccc1)S(=O)(=O)c1ccc2[nH]c(=O)[nH]c2c1` showed an inhibition of -6.81%.
`CCN(CC(=O)NCc1ccc(Cl)cc1)C(=O)CSc1ccccc1` gave an inhibition of 9.76%.
Compound `CCOc1ccc(C(CC(=O)O)n2cnnn2)cc1OC` (stereo unspecified) has an inhibition of -3.65%.
`OCC1(CO)CC2(C1)CC(CO)(CO)C2` showed an inhibition of 2.39%.
In the case of `Cc1sc2c(c1C)c(=O)n(-c1ccccc1)c1nncn21`, the inhibition was -3.5%.
In the case of `Cc1ccc(Sc2ccc(NC(=O)c3ccc(F)cc3)cc2C#N)cc1`, the inhibition was -3.85%.
